High-throughput results (PubChem)
Most compounds without a hit are left out; they make up all but 1.2% or so of the library.
MazF activator – activators of E. coli MazEF toxin-antitoxin RNase. FAM/BHQ RNA-DNA oligo cleavage fluorescence, 5 h. activation, % at 20 µM. 0.32% of 350,000 active. P0AE70; in the data active = activation above about 50%
Target sequence (P0AE70 whole entry, looked up): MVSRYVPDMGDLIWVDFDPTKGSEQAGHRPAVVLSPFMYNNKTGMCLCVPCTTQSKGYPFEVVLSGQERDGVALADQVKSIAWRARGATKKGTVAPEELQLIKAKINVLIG
ugtP null kill – compounds lethal to S. aureus RN4220 ugtP deletion mutant. OD600 growth, 16 h. 0.54% of 330,000 active. growth inhibition, % (test concentration not listed); in the data active = growth inhibition above about 68%;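 also: plate controls were untreated wells for no effect and antibiotic for full effect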
RN4220 kill – kills Staphylococcus aureus RN4220 | S. aureus RN4220 growth, OD600, 16 h | inhibition, % (no concentration beside the values) | 0.33% of 330,000 active | AID 1259311; in the data active = inhibition above about 85%;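 also: plate controls were untreated cells for no effect and reference antibiotic for full effect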
BJeLR lethal – BJeLR cell viability loss; 0.17% of 300,000 active; BJeLR (HRASV12) viability, CellTiter-Glo ATP luminescence, 48 h; inhibition, % (concentration not given with the values); in the data active = inhibition above about 50%
PriA SSB inh – inhibitors of Klebsiella pneumoniae PriA binding to SSB C-terminal tail; 0.6% of 430,000 active; AlphaScreen SSBct-PriA binding, biotinylated peptide; inhibition, % at 33 µM; in the data active = inhibition mostly above about 37%, no sharp cut-off; inactive = mostly below about 20%;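 also: plate controls were negative control peptide for no effect and reference peptide for full effect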
Active calls of the source: *; i = inactive; . = not tested or not shown; ! = not active in a repeat.

SMILES | MazF activator | ugtP null kill | RN4220 kill | BJeLR lethal | PriA SSB inh
OCCCNC(=S)Nc1ccc2nc(-c3ccccn3)c(-c3ccccn3)nc2c1 | -15.4 | 0.7 | 5.3 | -10.7 | 71.6*
COc1ccc(CC2(C)OC(c3ccc([N+](=O)[O-])cc3)=NN2C(C)=O)cc1 (stereo unspecified) | -2.5 | 3.1 | 7.1 | 5.0 | 44.8*
O=[N+]([O-])c1cccc(-c2csc(=Nc3ccccc3)n2N2CCOCC2)c1 | . | . | . | . | 64.0*
Cc1cc(C)c2c(c1)c(-c1ccccc1)c(-c1ccccc1)n2C[C@@H](O)CNC1CCCC1 | . | . | . | . | 45.0*
N=c1c2c(-c3ccccc3)c(-c3ccccc3)n(Cc3ccco3)c2ncn1Cc1ccccc1 | 10.0 | -7.8 | 1.0 | 3.4 | 21.4
C[C@H]1CC[C@@]2(C)[C@@H](CC[C@@H]3[C@@H]2CC[C@]2(C)[C@@H](O)CC[C@@H]32)C1 | 1.6 | 99.2* | 93.7* | -5.1 | -11.5
CN1CCc2c(sc3c2C(=O)NC(c2cccs2)N3)C1 (stereo unspecified) | 4.8 | 11.8 | 4.1 | 0.7 | -6.0
Cn1nnnc1SCC1=C(C(=O)O)N2C(=O)[C@@H](NC(=O)[C@H](O)c3ccccc3)[C@H]2SC1 | 5.2 | . | . | 6.7 | -7.2
O=[N+]([O-])c1ccc(C=Nc2cccc3ccccc23)s1 | 4.3 | 97.4* | 98.0* | 2.4 | 52.6*
CCC(=O)NC(=S)Nc1ccc(N2CCOCC2)cc1 | 2.3 | 10.0 | 6.7 | 2.3 | -8.6
ClC1(Cl)CC1CSc1cccc2cccnc12 (stereo unspecified) | . | . | . | . | 128.0*
Cn1cc(C=C(C#N)C#N)c2ccccc21 | 154.2* | 9.1 | 2.6 | -14.1 | -6.5
CCOC(=O)CC(=O)CSc1nc2ccc(C)cc2cc1C#N | -62.4 | 15.8 | 29.8 | . | -15.9
CN1CCN(S(=O)(=O)c2ccc(N3CCN(c4ccc(O)cc4)CC3)c([N+](=O)[O-])c2)CC1 | 0.8 | 7.3 | 3.3 | 15.1 | 17.0
CC(C)(C)NN=C1CC(c2ccccc2)Oc2ccccc21 (stereo unspecified) | . | 93.6* | -8.4 | . | -3.3
O=C(OC(c1ccccc1)c1nccc2ccccc12)c1cc([N+](=O)[O-])cc([N+](=O)[O-])c1 (stereo unspecified) | 8.1 | 24.6 | -1.7 | -10.0 | 51.7*
CCC(C)N1CCCC1C(=O)Nc1c(C)cc(C)cc1C (stereo unspecified) | 6.5 | -9.6 | -8.3 | -6.6 | -10.3
CCn1ccc(C(=O)Nc2nc(-c3ccccn3)cs2)n1 | . | . | . | . | 95.0*
Cc1cc2nc3n(c2cc1C)CC1CC(C(=O)NCc2ccccc2)N(C)C31 (stereo unspecified) | -1.7 | 2.5 | 3.5 | 1.0 | 6.0
C[C@]12CCC3c4ccc(O)cc4CCC3C1CC(O)C2O (stereo partly specified) | . | -3.6 | 6.4 | . | .
Oc1c(C(c2ccccc2)N2CCOCC2)ccc2ccccc12 (stereo unspecified) | -25.6 | 87.1* | 24.6 | . | -12.9
Cn1nnnc1SCC1=C(C(=O)O)N2C(=O)C(NC(=O)C3CC3c3ccccc3)C2SC1 (stereo unspecified) | 0.9 | 99.6* | 100.2* | 0.5 | 0.8
Cc1ccsc1C=NNC(=O)c1nnn(-c2nonc2N)c1-c1ccc2c(c1)OCO2 | . | 3.7 | 6.0 | . | 15.9
CC(=O)c1cccc(N=Nc2c(C)[nH]c3ccccc23)c1 | -6.8 | -9.3 | -6.4 | 13.1 | 34.0
CC(C)c1ccc(/C=C(\c2nc3ccccc3[nH]2)S(=O)(=O)c2ccccc2)cc1 | -4.8 | 7.4 | 31.6 | 6.7 | 2.6
SMILES | MazF activator | ugtP null kill | RN4220 kill | BJeLR lethal | PriA SSB inh
Cc1ccccc1C(=O)NC(=S)Nc1ccc(Oc2ccc(Cl)cc2)cc1 | -4.5 | 86.4* | -14.3 | -5.1 | -12.1
O=c1[nH]cccc1-c1nc2ccccc2n1Cc1ccc(F)cc1 | 1.9 | -0.4 | 2.8 | 4.3 | -1.3
Oc1cc(Cl)ccc1Oc1ccc(Cl)cc1Cl | -26.7 | 100.1* | 100.0* | -3.6 | -29.6
OCCN1CCN(CC(O)COc2ccc(Br)cc2)CC1 (stereo unspecified) | . | . | . | . | 6.0
Cc1cc2cc(CNC(=S)Nc3ccc(OC(F)(F)F)cc3)ccc2[nH]1 | 4.3 | 4.9 | 1.3 | -11.9 | 57.8*
COc1cccc(C2=CC(c3ccc(N(C)C)cc3)n3nnnc3N2)c1 (stereo unspecified) | 181.6* | -17.8 | -1.7 | -5.4 | 5.7
O=C(c1ccco1)N1CCN(CCCCN2C(=O)c3ccccc3C2=O)CC1 | -17.7 | -9.8 | -2.4 | 7.7 | -5.3
Cc1cc(-c2ccccc2)n(-c2cc(NN=Cc3ccccc3O)ncn2)n1 | . | 100.7* | 78.6 | . | -8.1
CSc1cccc(NC(=S)N2CCC(c3ccccc3)C2)c1 (stereo unspecified) | 13.3 | 1.4 | 3.0 | -4.0 | 1.2
O=C(CSc1cccc2cccnc12)n1c2ccccc2c2ccccc21 | . | . | . | . | 73.2*
Nc1c(Cl)ncnc1NN=Cc1ccc2ccccc2n1 | . | -21.7 | -15.2 | . | 54.4*
CCOC(=O)C1CCCN(C(=O)CSc2nnnn2C)C1 (stereo unspecified) | 5.0 | 2.1 | 3.5 | . | -7.4
COc1ccccc1N1COc2ccc3c(=O)c(-c4ccccc4)coc3c2C1 | . | . | . | . | 32.0*
CCOc1ccc(CC(=O)NNC(=O)NC2CCCCC2)cc1 | -6.3 | 3.7 | 3.3 | -1.9 | -23.8
CSc1ccc(CN(C)Cc2cc(=O)oc3c(C)c(C)ccc23)cc1 | -8.1 | 16.9 | 4.7 | -7.8 | -1.5
CSc1ccc(C=NNc2ccc(S(=O)(=O)Nc3ccccc3C(=O)O)cc2[N+](=O)[O-])cc1 | -32.4 | 40.2 | 1.7 | . | .
COc1cc(C2C(=C(O)c3ccc4c(c3)OCCO4)C(=O)C(=O)N2CCN2CCOCC2)cc(OC)c1OC (stereo unspecified) | . | . | . | . | 1.6
CC(C)c1ccc(NC(=O)Nc2c[nH]c3ccccc23)cc1 | . | . | . | . | 39.0*
CCOC(=O)N1CCN(c2cc(NCCC(=O)O)c3c4c(onc24)-c2ccccc2C3=O)CC1 | -30.3 | -12.8 | -3.4 | . | 71.0
O=C(Nc1ccc(OC(F)(F)F)cc1)Nc1c[nH]c2ccccc12 | . | . | . | . | 17.0
O=C(CSc1nccn1-c1ccccc1)N1CCCc2ccccc21 | . | . | . | . | 71.7*
CC(=O)c1cnc2nc(C(F)(F)F)nn2c1C | 80.0* | 1.4 | -2.0 | -9.5 | -11.1
CC(=O)N1CCc2cc(S(=O)(=O)Nc3ccc(C)cc3C)ccc21 | 1.2 | -1.5 | 4.3 | -16.0 | -11.8
Nc1c(C(=O)Nc2ccccc2)sc2nc3c(c(-c4ccco4)c12)CCC3 | 87.0* | -2.7 | 14.2 | 4.2 | -8.2
COc1ccccc1NS(=O)(=O)c1ccc(OC)c([N+](=O)[O-])c1 | 0.9 | 2.0 | 3.1 | 3.0 | -3.3
SMILES | MazF activator | ugtP null kill | RN4220 kill | BJeLR lethal | PriA SSB inh
Cc1ccc(NC(=O)CC2SC(=NN=C/C=C/c3ccccc3)NC2=O)cc1Cl (stereo unspecified) | . | . | . | . | -21.1
O=[N+]([O-])c1cc(CN2CCOCC2)c2cccnc2c1O | 2.3 | . | . | . | 92.4*
CCCn1c(=O)c(C(=O)NCc2ccccc2)c(O)c2ccccc21 | -1.3 | . | . | 3.7 | 1.5
NS(=O)(=O)c1ccc(NC(=O)CN2CC(=O)Oc3ccccc32)cc1 | . | . | . | . | 94.0*
CCOc1ccc(C=NNc2ccc(S(=O)(=O)Nc3ccccc3C(=O)O)cc2[N+](=O)[O-])cc1 | -33.1 | 91.2* | -5.8 | . | 16.5
Cc1ccc(NC(=S)NN=Cc2ccc([N+](=O)[O-])s2)cc1 | . | 72.0 | 46.3 | . | 61.9*
COc1cccc(N2C[C@@H](C(=O)Nc3c(C(=O)Nc4ccc5c(c4)OCCO5)oc4ccccc34)CC2=O)c1 | . | . | . | . | 69.0*
